# Out of some 3,300 compounds screened, about 280 (8.5%) were called active. This is one part of a sample in which actives are shown more often than they occur. Unmarked numbers belong to inactive results.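 How the source made its calls: active means mean growth inhibition over the two runs of 50% or more; inactive means mean growth inhibition under 50%.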
# Assay: A549 NSCLC cell proliferation inhibitors – ATP luminescence, human non-small cell lung line, primary screen (AID 371);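 further: compound exposure lasted 72 h before the ATP read; 0% = untreated cell signal and 100% = no luminescence left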
# Conditions: at 10 µM, active compounds read high
row,Structure (SMILES),growth inhibition
1,C1CCC(C(CC2CCCCN2)C2CCCCC2)CC1 (stereo not drawn),91.8% (active)
2,COc1cccc(/C(O)=C2/C(=O)C(=O)N(CCCN(C)C)C2c2cccc(Cl)c2)c1 (stereo not drawn),-2.1%
3,CN(C)c1cccc2c(S(=O)(=O)N3CCOCC3)cccc12,15.9%
4,COc1ccc(OC)c(C2C(C#N)=C(N)Oc3cc(C)n(Cc4ccccn4)c(=O)c32)c1 (stereo not drawn),-2.3%
5,Nc1[nH]nc2nc(NCc3ccccc3)c3c(c12)CCN(Cc1ccccc1)C3,24.5%
6,Cc1cccc(N2CN=c3s/c(=C\c4ccncc4)c(=O)n3C2)c1,5.71%
7,COc1cc(C(=O)Nc2ccc(O)cc2C(=O)O)ccc1OC(C)=O,2.72%
8,Cc1ccsc1C1NC(=O)c2c(sc3c2CCCC3)N1 (stereo not drawn),45.3%
9,O=c1c2sc3nc(N4CCOCC4)c4c(c3c2ncn1Cc1ccco1)CCCC4,22.7%
10,C=CCOC(=O)C1=C(C)NC(SCC(=O)N(CC)CC)=C(C#N)C1c1ccco1 (stereo not drawn),21.8%
11,N/C(=N\S(=O)(=O)c1ccc(Cl)s1)c1ccccc1,13.5%
12,O=c1c(C=NCCCn2ccnc2)c(-c2ccccc2)[nH]n1-c1nc2ccccc2s1,17%
13,Cc1nnc(N2CCCCC2)c2ccccc12,8.14%
14,COc1cccc(Cn2c(NCC(C)C)nc3c2c(=O)n(C)c(=O)n3C)c1,2.01%
15,CCCCc1oc2ccccc2c1C(=O)c1cc(I)c(OCCN(CC)CC)c(I)c1,83.4% (active)
16,COc1ccc(-c2cc(=O)[nH]c(=O)[nH]2)cc1,1.67%
17,Cc1ccc(N2C(=O)C3ON(c4ccccc4)C(c4ccncc4)C3C2=O)cc1 (stereo not drawn),7.22%
18,Cc1nnc2n(Cc3ccccc3)c(=O)c3c4c(sc3n12)COC(C(C)C)C4 (stereo not drawn),72.3% (active)
19,COc1ccc(N(CN2C(=O)C3C4C=CC(C4)C3C2=O)C(=O)c2ccco2)cc1 (stereo not drawn),4.02%
20,CCCCCCn1c(SCCN2CCOCC2)nc2c1c(=O)[nH]c(=O)n2C,7.31%
21,COc1ccc(N/C(=N\c2nc(C)cc(C)n2)NC(=O)C(C)C)cc1OC,7.92%
22,COC(=O)c1cc(Br)c(=O)n(Cc2ccc3c(c2)OCO3)c1,9.14%
23,COc1ccc(/C(O)=C2/C(=O)C(=O)N(CCCN(C)C)C2c2ccco2)cc1Cl (stereo not drawn),3.4%
24,COc1ccc(C2C(C#N)=C(N)SC(N)=C2C#N)cc1OC,2.23%
25,COc1ccc(C(=O)c2ccc(N3CCOCC3)cc2)c(OC)c1,44.9%

row,Structure (SMILES),growth inhibition
1,O=C(Nc1ccccc1C(=O)NCCCn1ccnc1)c1ccccc1,-0.68%
2,CCOC(=O)c1c(C)n(C)c2ccc(OC)c(NC(=O)CN3CCCCC3)c12,6.99%
3,CN(C)CCCN1c2ccccc2CCc2ccc(Cl)cc21,85.6% (active)
4,COC(=O)c1cc(S(=O)(=O)N2CCOCC2)c(N2CCOCC2)cc1N1CCOCC1,8.19%
5,Cc1nnc2n(-c3ccccc3)c(=O)c3c4c(sc3n12)COC(C(C)C)C4 (stereo not drawn),13.4%
6,N#Cc1c(N2CCCCC2)nc(N2CCCCC2)c2c1CCN(Cc1ccccc1)C2,19.3%
7,COCCOC(=O)C1=C(C)NC(C)=C(C(=O)OC(C)C)C1c1cccc([N+](=O)[O-])c1 (stereo not drawn),34.4%
8,CC(NCCc1ccc(O)cc1)C(O)c1ccc(O)cc1 (stereo not drawn),1.42%
9,CC1(C)Cc2c(C#N)c(NCCN3CCOCC3)nc(-c3ccco3)c2CO1,3.05%
10,O=C(NCc1cccnc1)c1ccc(=O)oc1,-2.22%
11,C=C1[C@@H](C)C2[C@H](Cc3ccccc3)NC(=O)[C@]23OC(=O)CC[C@H](O)CCC[C@H](C)C/C=C/[C@H]3[C@@H]1O (stereo partly drawn),61% (active)
12,O=C(Nc1ccccn1)NC(C(F)(F)F)C(F)(F)F,0.87%
13,C=CCNc1nc(N2CCOCC2)c(C#N)c2c1CN(C)CC2,2.03%
14,O=C(Oc1oc(-c2ccco2)nc1C=Nc1ccccc1)c1ccoc1,34.4%
15,COC(=O)CSc1nc(C)c(Oc2ccccc2)c(=O)[nH]1,-3.23%
16,CCOC(=O)c1cc2c(=O)n3ccccc3nc2n(Cc2ccccc2Cl)c1=N,52.6% (active)
17,Cc1sc(-n2c(C)cc(/C=N/n3cnnc3)c2C)c(C#N)c1C,19.6%
18,OCCNc1ncnc2c1c(-c1ccccc1)c(-c1ccccc1)n2Cc1ccco1,53.2% (active)
19,Cc1ccc2[nH]c3c(c2c1)CN(C(=O)CN1CC(C)OC(C)C1)CC3 (stereo not drawn),3.04%
20,c1ccc(N2CCN(c3nc(-c4ccccn4)nc4ccccc34)CC2)cc1,64.6% (active)
21,CC(C)OCCCn1c(=N)c(C(N)=S)cc2c(=O)n3ccccc3nc21,42.5%
22,COc1ccc(-c2nnc3sc(-c4ccccc4OC)nn23)cc1,4.96%
23,O=C(O)c1cc(O)c2c(c1)C(=O)c1cccc(O)c1C2=O,59.2% (active)
24,CC(COc1ccccc1)NC(C)C(O)c1ccc(O)cc1 (stereo not drawn),4.38%
25,COc1ccc2c(c1OC)C(=O)N1c3ccccc3C(=O)N(c3ccccc3)C21 (stereo not drawn),36.5%

row,Structure (SMILES),growth inhibition
1,COCCNc1oc(-c2ccc(F)cc2)nc1C#N,2.78%
2,CCCOc1ccc2nc(NC(=O)OC)[nH]c2c1,48.4%
3,[N-]=[N+]=CC(=O)c1ccnc(C(=O)C=[N+]=[N-])c1,23.6%
4,Cn1c(CSc2ncn[nH]2)nc2ccccc21,-2.84%
5,C=CCOn1c(=O)c(-c2cc3ccccc3o2)[n+]([O-])c2ccccc21,8.84%
6,CCSc1nnc(NC(=O)NCC(F)(F)F)s1,-0.28%
7,CC(Sc1ccc2ccccc2n1)C(=O)O (stereo not drawn),-2.6%
8,CCN1CCc2c(C#N)c(N3CCCCC3)nc(NCc3ccccc3)c2C1,88.8% (active)
9,CC(C)COc1ccc(C(=O)NC(CC(C)C)C(=O)O)cc1 (stereo not drawn),-8.3%
10,CSc1nc(N)c(C#N)c(-c2ccccc2Cl)c1C#N,60.5% (active)
11,CC1(C)Cc2c(C#N)c(NCCc3ccccc3)nc(-c3ccco3)c2CO1,1.2%
12,Cc1nc2sccn2c(=O)c1CCN1CCC(=C(c2ccccc2)c2ccc(F)cc2)CC1,88.3% (active)
13,CCCOC(=O)C1[C@H]2C(=O)N(Cc3ccco3)C[C@]23C=C[C@H]1O3 (stereo partly drawn),9.74%
14,COc1ccc(CCNc2oc(COc3ccccc3)nc2C#N)cc1,31.8%
15,COc1ccc(/C=N/n2cncn2)cc1COc1ccc(NC(C)=O)cc1,5.25%
16,CCOC(=O)CNC(=O)Nc1ccccc1C(=O)OC,-3.41%
17,Cc1nn(-c2ccccc2)c2c1C(c1ccc(F)cc1F)C(C#N)=C(N)O2 (stereo not drawn),17%
18,COc1cccc(-c2nc(N3CC(C)CC(C)C3)c3ccccc3n2)c1O (stereo not drawn),30.1%
19,CCCCc1nc(NCCNC(=O)c2ccco2)c(C#N)c2c1CSC(C)(C)C2,56.1% (active)
20,CCOc1ccc(C2=Nn3c(nnc3-c3ccccc3OC)SC2)cc1,66% (active)
21,CC(=O)Nc1ccc(OC(=O)CC2SC(=O)NC2=O)cc1 (stereo not drawn),1.99%
22,CCOC(=O)N1CCN(C(=O)c2cn(CC)c3cc(N4CCN(C)CC4)c(F)cc3c2=O)CC1,0.65%
23,COc1cc(C2CC(C(F)(F)F)n3ncc(C(=O)O)c3N2)cc(OC)c1OC (stereo not drawn),2.64%
24,Cn1ncc2c(Nc3ccccc3Br)ncnc21,4.98%
25,CC(=O)O[C@H]1C(=O)[C@]2(C)[C@H]([C@H](OC(=O)c3ccccc3)[C@]3(O)C[C@H](OC(=O)[C@H](O)[C@@H](NC(=O)c4ccccc4)c4ccccc4)C(C)=C1C3(C)C)[C@]1(OC(C)=O)CO[C@@H]1C[C@@H]2O,65.8% (active)

row,Structure (SMILES),growth inhibition
1,CCOC(=O)COn1c(=O)c(-c2ccc(OC)c(OC)c2)[n+]([O-])c2ccccc21,4.28%
2,CCCCCCSC1=C(C#N)C(c2ccccc2)CC(=O)N1 (stereo not drawn),17.1%
3,CN1CCc2c(C#N)c(N3CCCCC3)nc(NCc3ccccc3)c2C1,90.4% (active)
4,Cc1ccc(CNC(=O)c2cc3c(=O)n4ccccc4nc3n(Cc3ccco3)c2=N)cc1,92.5% (active)
5,CN1CCN(CCCCC(=O)c2ccccc2)CC1,6%
6,N#C/C(=C\c1ccc(O)c(O)c1)C(=O)NCCCc1ccccc1,64.3% (active)
7,CC1(C(=O)CSc2nc3ccccc3s2)CCC(=O)O1 (stereo not drawn),3.38%
8,CC1(C)CC(=O)C(CCCN2C(=O)c3ccccc3C2=O)C(=O)C1,0.69%
9,CC(=O)Nc1cc2c(cc1Br)OCCO2,-4.42%
10,Cc1cc(C)n(C(=O)CNC(=O)CCc2ccccc2)n1,-2.74%
11,Cc1ccccc1COc1ccc(/C(O)=C2/C(=O)C(=O)N(CCCn3ccnc3)C2c2ccco2)cc1 (stereo not drawn),1.79%
12,COc1ccc(CCn2c(=N)c(C#N)cc3c(=O)n4ccccc4nc32)cc1,11.5%
13,COc1ccc(-c2nnc3sc(-c4c(OC)cccc4OC)nn23)cc1,16.6%
14,Cn1c(Cl)cnc1C1CC(=O)c2cc(Cl)ccc2O1 (stereo not drawn),62.9% (active)
15,Cc1cc(OCCN2CCOCC2)nc2ccccc12,10.6%
16,c1ccc2c(NCC3CCCO3)nc(-c3ccncc3)nc2c1 (stereo not drawn),13.1%
17,O=C1C2ON(c3ccccc3)C(c3cccnc3)C2C(=O)N1c1ccc(Cl)c(Cl)c1 (stereo not drawn),3.11%
18,C/C=C(/C(=C/C)c1ccc(O)cc1)c1ccc(O)cc1,50.9% (active)
19,COc1ccccc1-c1c(C)oc2c(CN3CCN(C)CC3)c(O)ccc2c1=O,-0.86%
20,CC(C)OC(=O)C(C#N)c1nc2ccccc2nc1N1CCN(Cc2ccc3c(c2)OCO3)CC1 (stereo not drawn),3.13%
21,C=CCc1cccc(/C=N/c2ncn[nH]2)c1O,0.97%
22,O=C(C1=C(O)C(=O)N(CCN2CCOCC2)C1c1cccnc1)c1cc2ccccc2o1 (stereo not drawn),3.18%
23,O=C(c1ccc(=O)oc1)N1CCN(C(c2ccccc2)c2ccccc2)CC1,41.2%
